Screening data as filed in PubChem BioAssay.
hcDAF12 agonist: H. contortus DAF-12 activation, primary screen; HEK293 hcDAF-12 lit1-tk-luc reporter, luminescence; 0% DMSO, 100% Δ7-dafachronic acid; activation, % at 6.8 µM; 370,000 compounds, 1.4% hits;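 active = activation above the mean of all tested compounds plus 3 SD, cut at about 5.5% in these data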
ssDAF-12 act: activators of S. stercoralis DAF-12 nuclear receptor | HEK293 ssDAF-12/GRIP1 lit1-tk-luc reporter, luminescence; % of 3 µM dafachronic acid response | activation, % at 6.8 µM | 370,000 compounds, 1% hits;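 active = activation above the mean over all tested compounds plus 3 SD, cut at about 0.9% in these data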
DAX1 inh-1: blocks DAX1 repression of SF-1 activated StAR promoter; HEK293T StAR-luciferase reporter, SF-1/DAX-1 repression relief; inhibition, % at 6.8 µM; 370,000 compounds, 1.1% hits; AID 652010;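 active = inhibition above the mean over all tested compounds plus 3 SD, cut at about 3.6% in these data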;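 also: higher inhibition means more luminescence from relief of DAX-1 repression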
DAX1 inh-2: NR0B1 (DAX1) inhibition; P51843; HEK293 Gal4-DAX1 luciferase reporter, luminescence; inhibition, % at 6.75 µM; 340,000 compounds, 0.99% hits; AID 504766;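 active = inhibition above the mean over all tested compounds plus 3 SD, cut at about 4.2% in these data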;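 also: inhibition shows as a rise in luminescence from relieved DAX1 repression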
Target sequence (P51843 207-470 limits assumed): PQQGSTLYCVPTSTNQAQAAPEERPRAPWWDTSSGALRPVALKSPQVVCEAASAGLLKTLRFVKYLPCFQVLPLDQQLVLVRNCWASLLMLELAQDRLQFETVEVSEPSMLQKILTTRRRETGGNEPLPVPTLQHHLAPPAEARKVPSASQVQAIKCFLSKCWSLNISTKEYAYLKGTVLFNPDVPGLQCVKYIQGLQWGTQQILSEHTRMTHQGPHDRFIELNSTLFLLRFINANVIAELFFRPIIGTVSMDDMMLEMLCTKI
hgDAF12 agonist: activates the H. glycines DAF-12 receptor ligand-binding domain. HEK293 GAL4-hgDAF12 UAS-luciferase reporter, agonist luminescence; normalized to butyrate control. activation, % at 6.8 µM. 370,000 compounds, 1.8% hits. AID 687014;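 active = activation above a cutoff set at the mean of all screened compounds plus 3 SD, cut at about 10% in these data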
Numbers stand for hits; 0 = inactive; - = not tested or not shown. An excerpt weighted towards active compounds, which were near 4.1% of everything screened.

SMILES | hcDAF12 agonist | ssDAF-12 act | DAX1 inh-1 | DAX1 inh-2 | hgDAF12 agonist
OC(CNCc1ccccc1)c1ccccc1 (stereo not drawn) | 0 | 0 | 0 | 4.5 | 0
COc1cc(CNc2ccc3[nH]c(=O)[nH]c3c2)ccc1OCc1ccc(C)cc1 | 0 | 0 | 0 | 0 | 12
COc1ccc(/C=N/NC(=O)c2ccc3c(c2)OCCO3)cc1[N+](=O)[O-] | 0 | 0 | 0 | 0 | 0
Cc1c(C(C)c2ccccc2O)c2ccccc2n1C (stereo not drawn) | 0 | 0 | 0 | - | 0
COc1ccc(-c2nnc(-c3ccc(N)cc3)o2)cc1 | 0 | 0 | 0 | 0 | 11
Cc1ccc(OCc2nc(-c3ccccc3)no2)cc1 | 0 | 0 | 0 | 4.8 | 0
O=C(O)Cc1sc(Nc2ccc(F)cc2)nc1-c1cccs1 | 0 | 0 | 0 | 0 | 15
CCOC(=O)c1ccc(CN2CCCC(C)(C(=O)NCCOC)C2)cc1 (stereo not drawn) | 0 | 0 | 0 | - | 0
O=c1c2ccccc2nnn1COc1cccc2ccccc12 | 0 | 1.1 | 0 | 0 | 0
c1csc(-c2nnsc2-c2nc3ccccc3[nH]2)c1 | 0 | 1.4 | 0 | 0 | 0
O=C(NCc1cccnc1)c1cc(C2CCCN(S(=O)(=O)c3ccccc3)C2)on1 (stereo not drawn) | 0 | 0 | 0 | - | 0
COc1ccc(COc2ccc3c(C)cc(=O)oc3c2)cc1 | 0 | 0 | 0 | 0 | 12
CC1(C(=O)Nc2ccc3c(c2)OCO3)CCN1C(=O)c1ccco1 (stereo not drawn) | 0 | 0 | 0 | - | 0
Cc1noc(C)c1NC(=O)N(C)C[C@H]1OCc2cnnn2CCCC(=O)N([C@H](C)CO)C[C@@H]1C | 0 | 1.3 | 0 | 0 | 0
O=C(/C=C/c1cccc([N+](=O)[O-])c1)c1ccco1 | 0 | 0 | 0 | 0 | 0
Cc1ccc(C)c(NC(=S)NCCCN2CCOCC2)c1 | 0 | 0.9 | 0 | 0 | 0
COc1ccc(C(=O)N/N=C/c2ccc(SC)cc2)cc1 | 0 | 0 | 0 | 0 | 11
NC1=NC(=O)/C(=C\c2cccnc2)S1 | 0 | 0 | 0 | 0 | 12
Cc1ccc2nc(C)c(C(=O)N/N=C/c3cccs3)n2c1 | 0 | 0 | 0 | 0 | 12.0
O=C(CCSCc1ccc(Cl)cc1)NCCC1=CCCCC1 | 0 | 0 | 0 | 0 | 0
COc1ccc(-c2nc(CCl)cs2)cc1OC | 0 | 0 | 0 | 0 | 0
COC(=O)N=Nc1c(O)[nH]c2ccc(Br)cc12 | 0 | 0 | 0 | 0 | 0
CCOC(=O)CSc1nc2cc(OCC)ccc2cc1C#N | 0 | 0 | 0 | 0 | 11
O=C(Nc1cccc(Cl)c1)NC1CC2CCC(C1)N2Cc1cccs1 (stereo not drawn) | 0 | 0 | 0 | 4.6 | 0
Fc1ccc(C2CC(c3ccco3)=Nc3ccccc3S2)cc1 (stereo not drawn) | 0 | 0 | 0 | 7.0 | 0
SMILES | hcDAF12 agonist | ssDAF-12 act | DAX1 inh-1 | DAX1 inh-2 | hgDAF12 agonist
CC(C)(C)Cc1c(-c2ccco2)nc2ccc(Cl)cn12 | 0 | 0 | 0 | - | 0
O=C(Nc1ccc(CN2CCOCC2)cc1)c1ccc(F)cc1 | 0 | 0 | 0 | 0 | 0
O=C(Nc1nc(-c2cccs2)cs1)c1ccc([N+](=O)[O-])o1 | 0 | 2.0 | 0 | 0 | 0
Cc1ccccc1CSCCNC(=O)COc1ccc(Cl)cc1 | 0 | 0 | 0 | 6.6 | 0
CC(C)[C@H](NC(=O)c1ccccc1Cl)C(=O)OCc1cc([N+](=O)[O-])cc2c1OCOC2 | 0 | 1.0 | 0 | 0 | 0
COc1ccc(C2=NOC(C(=O)O)C2)cc1 (stereo not drawn) | 0 | 1.8 | 0 | 0 | 0
Fc1cccc(Cc2c(-c3cccc(Br)c3)nc3ccc(Cl)cn23)c1 | 0 | 0 | 0 | - | 0
O=[N+]([O-])c1ncccc1OCCOc1ccc(Cl)cc1Cl | 0 | 0 | - | - | 0
O=S(=O)(c1ccc(F)cc1)n1c(CN2CCOCC2)nc2ccccc21 | 0 | 0 | 0 | - | 0
NC(=O)c1cc(Cc2ccccc2)sc1NC(=O)c1ccco1 | 0 | 0 | 0 | 0 | 13
O=S(=O)(NCc1ccccc1)NCc1cccc(C(F)(F)F)c1 | 0 | 0 | 0 | 4.7 | 0
COc1cn(-c2ccccc2)nc1C(=O)NCc1ccccc1 | 0 | 0 | 0 | 0 | 0
CCC(=O)N1CCCC(C(=O)NS(=O)(=O)c2cc(C)c(Cl)cc2C)CC1 (stereo not drawn) | 0 | 0 | 0 | - | 0
O=C(Cn1nnc(-c2ccccc2)n1)Nc1ccc2c(c1)OCO2 | 0 | 0 | 0 | 0 | 0
OC(c1ccc(F)cc1)c1ncc(-c2ccccc2F)[nH]1 (stereo not drawn) | 0 | 0 | 0 | - | 11
O=C1CN(C(=O)N[C@@H](Cc2ccccc2)C(=O)N[C@@H](Cc2ccccc2)C(=O)O)c2ccccc2N1 | 0 | 0 | 0 | 0 | 0
CCN(CC)S(=O)(=O)c1ccc(C)c(NC(=O)COC(=O)CN2C(=O)NC(C)(C)C2=O)c1 | 0 | 0.9 | 0 | 0 | 0
NC(c1ccccc1)c1csc(NC(=O)NCC2CCCCC2)n1 (stereo not drawn) | 0 | 0 | 0 | - | 0
